Structures can show the parent of a compound that is named as a salt. ± gives the uncertainty stated by the source.
Tested on: NCC-PMP1-C1
Experiment: cell viability relative to DMSO control; higher = less growth inhibition
Conditions: 10 µM; 72 h
Experimental: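 NCC-PMP1-C1 pseudomyxoma peritonei cells were seeded in 384-well plates coated with Matrigel and MEF (1e4 cells). Viability was read after 72 h by CCK-8 and expressed as % of the DMSO control, mean ± SD of duplicates.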

Row | SMILES | cell viability [%]
1 | NCC(=O)CCC(=O)O [5-Aminolevulinic acid HCl] | 102.7 ± 0.67
2 | Nc1nnc(-c2cccc(Cl)c2Cl)c(N)n1 [Lamotrigine] | 102.9 ± 0.8
3 | CCCCCOC(=O)Nc1nc(=O)n([C@@H]2O[C@H](C)[C@@H](O)[C@H]2O)cc1F [Capecitabine] | 98.9 ± 16
4 | Nc1cccc2c1CN(C1CCC(=O)NC1=O)C2=O (stereo not drawn) [Lenalidomide] | 106 ± 3.2
5 | CNNCc1ccc(C(=O)NC(C)C)cc1 [Procarbazine HCl] | 100 ± 22
6 | O=C(O)C(=O)O.[NH-][C@@H]1CCCC[C@H]1[NH-].[Pt+2] [Oxaliplatin] | 103 ± 15
7 | CC(=O)O[C@@]12CO[C@@H]1C[C@H](O)[C@@]1(C)C(=O)[C@H](O)C3=C(C)[C@@H](OC(=O)[C@H](O)[C@@H](NC(=O)OC(C)(C)C)c4ccccc4)C[C@@](O)([C@@H](OC(=O)c4ccccc4)[C@H]21)C3(C)C [Docetaxel] | 72.1 ± 2.1
8 | C#Cc1cccc(Nc2ncnc3cc(OCCOC)c(OCCOC)cc23)c1 [Erlotinib HCl (OSI-744)] | 74.6 ± 2.7
9 | CCN(CC)CCOc1ccc(C(=C(Cl)c2ccccc2)c2ccccc2)cc1 [Clomifene citrate] | -6.65 ± 0.33
10 | O=P(O)(O)C(O)(Cn1ccnc1)P(=O)(O)O [Zoledronic Acid] | 109 ± 6
11 | CC(C)(C#N)c1cc(Cn2cncn2)cc(C(C)(C)C#N)c1 [Anastrozole] | 110 ± 6.5
12 | Nc1nc(F)nc2c1ncn2[C@@H]1O[C@H](CO)[C@@H](O)[C@@H]1O [Fludarabine] | 114 ± 29
13 | O=c1[nH]c(=O)n([C@H]2C[C@H](O)[C@@H](CO)O2)cc1F [Floxuridine] | 108 ± 12

Reference: the supplement of paper PMC8877412
